# Reference: the supplement of paper PMC10105736
# Values without a mark were called inactive.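 The calls were made as follows: active = MAPPIT score above the 99th percentile of random reference set scores in the same batch; inactive = at or below it.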
# B1: CG12096 (protein)
# chain: MEMEDNWWVTKLKALESKPQRLDALTAMNSAIAKEAALPRQIIERLLTTDQLYDCANPAADSHVPKDQAVDVTLELLCHCLDQLAMDTADEQLSSLLRRGLTHSNPALRAQVLASLFKKLLRQLTVGQVLTLPNNELIFLILDELKQPDTQSTSLAINILSIVLPQRISNADVQAKLVQLLKQNEIVRCRAYELAVVLAKKSATLLSDVTFILDAALSELDNDDVLLQASVMELLVPLAEQNHGLSYMERRRVLDIISYRVQRVEEHPLDALLVPSIMKFFGKISVYQPLKIIGGYPHMLACLFMQLQSEDESILPTAMDTLANLATTPQGKILLNMHFSGAMEKSFKKYGSHTKKLSAHIKKRLLNSLDVIYDFKTPPATEIINIGKNWYECFAGGAHANIIMDLINTPFPDLQMAALSFLKTICKYNWGIVALKNTGGAVEFLLSRQKDLHRDIKYMKWQIMEILSASAEFSPTETIRFTAYVNEGPYHVQADLDVATEPQGNA
# B2: Vm32E (protein)
# chain: MQIVALTLVAFVAIAGASCPYAAPAPAYSAPAASSGYPAPPCPTNYLFSCQPNLAPAPCAQEAPAYGSAGAYTEQVPHYVGSPNREQLQQFHQRIGMAALMEELRGLGQGIQGQQY
# B3: Pep (protein)
# chain: MVSVKVNGNPQNRLVNNAKVNGNMAFRGNQNRNRNFGGGNNNYGGPMGANRMGGMNMSPWESQNPGGGQFGNNMRQGGGQMNAQAINLANNLLNNLFRNQNPPSLLDLPRGGGGMGNRNQRGGPMVSRGGGAGNRLNNRRGQGGGFQNRGATGSGPKPPPKQGGGGIRKQNAFDRAKKLLAKNANQNKKKEPTPGEKKIESPTKESPYASVPNDMFYCHLCKKHMWDANSFENHIKGRTHLMMREGIEESYRLKANMIRQEAKIAEQLKSIEFDRLKRMGKSKQRQLDYCTMCDLNFHGHISTHRKSEGHLQLKKFLHPKCIECNKEFATRIDYDTHLLSAEHLKKAAENNTKVGERKRQTLPISTEEEETRDLRLPQKRKKKPVKKEGEAADGEAKKEGAGDGEGAEGDEAEGEEAKEGEEAADETKEGDELNESQEEEEVALPVDPEDCILDFNDGDEIPSEVDTRLPKYNWQRAVGPGLISKLECYECSVCSKFFDTEVTAEIHSRTATHHRNFLKFINEKSSDTKIAQKRAAAALEENERKKRKVEEAEAPAAEGAAEETTEGAEGELYDPSEATGDDEDVEMVDDNAEGEGEGEGDEEAEAEVEEDGAGQDNGEEEMEAQEEEGQEGEQEPEPEPAPVQTPAPAEPAPPAKTPAKTPTKAAAPAAVASPAAAATSADASPSPAKKATPARAAAGAKATPQRQRARGRYNRY
# B4: Cog8 (protein)
# chain: MDFPDKMDLENERVLKLIFPDGVPDNLRGNPELDNYLAKLGTCKVEQLKKEQTRLAEEARTILEQTQDLAISNYRTFITTAENSRSIFSEFLRSEQQLDTLVSKLPDLSVQCERFLQDSAELNEQRRLNSITLQKNAQLLEVLELPQLMERCIREGRYEEALELAAYATRLGQHQGHIPVVTSIVRSVEALWHNMLVQLVAQLRTDLQLPKCLQIVGYLRRMQAFGDNELRLKFLQARDAWLTSCLEAIPTADAQQHLSKTIEITRINLFNIITQYRAIFPEDEGTLKTQSSLRPLQGVSCNGDRLFQAWLHNKISDFLQTLERDLQLGVGSVETVLGQCMYFGLSFSRVGADFRALMAPIFVGVIRRRFESSVEQVDEQFERELERFTLINKVALHSHARKQVDPEQESYAPPEALLDFYPLAALCNGYLSALNELRLCAPLALATDVTRCLQHSLQQAAQRVLAFYRQEQQAFAGSEREAFVRLCSCLAYDLVPYIQRCIHGVFPPQSLTVHLGISLLQLEQQQLTYLQQTRILEPLKHLLPTKALVQPQDKVMEAKPSAGVPVTAEG
# B5: ord (protein)
# chain: MYGETTLNKNHVIKFIKLKINNCLGCDEVEINFSKADNVHIIIYSLVTDMAKDLPAVTPVAQAILLLCSLTYPDSDSLETIPQLKIGKGSVSMSFKVYPVNKEEETEPESESDLDEGPSTSKQALERMVQRAERKAKEASTRNVHSKGIYVNVERRFDMYFALDTVSYYINGGKRQSCPLPEFHAKFFVRPQHSINLLRQLHEKCSGNWLKVIQSDGDGDAFKKFKDPDSPFETFVKLFESNPIKPNDMMGKLAKTCLHVNEAVRLTEREFILEVFNQVRHIFEYITAQEYTVWFLVPCLGDKDQLRSKTLEDFDLTKVRTSIRRAGDTSNIWWDHTDHNIKDILLVAFQLDLATHVNQSVLVISHLETLAEFSTMQYVTAFFMNDFYAKKNTEPKWICHRYLERIIDVALFLGVIVIIEYPSAFTLLQEGRHLIKCFQKENADSSRTSQWEIFEDVVKENESDLEFLKEAVGKVQQNV
# B6: rush (protein)
# chain: MVDRLVNSEANTRRIASVENCFGSSGVPLAMQGRVLVGEGVLTKMCRKRPKSRQFFLFNDILVYGNIVIGKKKYNKQHIMPLEEVSLESIADNQTYRNGWYIRTTTKSFVVFAATSTEKQEWMAHINKCVEDLLRKSGKKPVENHAAVWVPDTDASVCMHCKKTQFTFIQRRHHCRNCGAVVCAGCSAKKFLLPQQSTKALRVCDACYERLKHVPSSLGSGEDSAAATGAASGNKLNTTAGDSSNDEDSDEETASPGGESHDEPRFYGDNSVLSAVEDSSTITSPSSATTGSLEAPQVTPSVQSSPAAVATTGSHC
# B7: CG11899 (protein)
# chain: MVINFAAGPAKLPEEVLKEVQENLVNCNGSGISVMEMSHRSSNYAKIHDATISDLRELLNVPSNYKILLMQGGGTGQFAAVALNLIGKTGTADYVITGSWSAKAAKEAAQYGTVNAVLPKLAKYTTVPRQETWKLDPNASYVYYCDNETVEGVEFDFVPEVPAGVPLVADMSSNFLSRPFDVSKFGVIYAGAQKNIGPAGTTVIIVRDDLIGKHLKITPSILNFEQMDKNNSLLNTPPTFGIYVMGLVFKWIKRNGGVAGMAKLAAAKSKLIYDTINQSNGFYYCPVDVNVRSRMNVPFRIGSASGDDALEKEFLSKAEAEGMIQLKGHRSVGGIRASLYNAVTLAETQQLANLMLAFYKNNKN
# B8: Pka-R2 (protein)
# chain: MSSDSSRRIQVPEELKEVLLQFSISFLVEQPPDVIDYAVEYFTKLQSERPSVSHTDQSTDDQLSVNSQDADAEPPVMASSRRKSVFAEAYDPEADDDDDGATAVFPKTDEQRARLVESVKNVLLFRSLEKEQMNQVLDAMFERKVQPGDFIIRQGDDGDNFYVIESGVYKVYINDKHINTYNHTGLFGELALLYNMPRAATVQAETSGLLWAMDRQTFRRILLKSAFRKRKMYEELLNSVPMLKALQNYERMNLADALVSKSYDNGERIIKQGDAADGMYFIEEGTVSVRMDQDDAEVEISQLGKGQYFGELALVTHRPRAASVYATGGVVKLAFLDVKAFERLLGPCMDIMKRNIDDYESQLVKIFGSKNNITDTR
# B9: mRpL24 (protein)
# chain: MRLTQYLASKLKNFSNLPKEYIERSKKQVYWQTPKEINYLPRTVERKRFRYTTNRSWTGQFRQQNMPGTVRRKVLVEPIEDWSFFRGDRIEVLVGKDKGKQGIVTQVIPERNWVIVEGLNWHYRKVGGEKEFPGIIIKSEAPLHVTKDIRLVDPSDLQGTDFEWRFTEEGEKVRVSLRSGRIIPIPETNNQTHDYKTPNAYIEREKDTPGAVVGEITFQPKLSTFEMDIMEEMGIKEERTPVKSYWY
# B10: SmD2 (protein)
# chain: MALVKPKSELTPEELARQEEEEFNTGPLSVLTQSVKNNTQVLINCRNNKKLLGRVKAFDRHCNMVLENVKEMWTELPRTGKGKKKVKPVNKDRFISKMFLRGDSVILVLRNPLATAAGK
# B11: mts (protein)
# chain: MEDKATTKDLDQWIEQLNECNQLTETQVRTLCDKAKEILSKESNVQEVKCPVTVCGDVHGQFHDLMELFRIGGKSPDTNYLFMGDYVDRGYYSVETVTLLVALKVRYRERITILRGNHESRQITQVYGFYDECLRKYGNANVWKYFTDLFDYLPLTALVDGQIFCLHGGLSPSIDSLDHIRALDRLQEVPHEGPMCDLLWSDPDDRGGWGISPRGAGYTFGQDISETFNNTNGLTLVSRAHQLVMEGYNWCHDRNVVTIFSAPNYCYRCGNQAALMELDDSLKFSFLQFDPAPRRGEPHVTRRTPDYFL
# B12: CG7137 (protein)
# chain: MKPFEVPPWEEGADIIEFEPVNPSGNGVAAKKKPKKKKPKKKKAAVPNENLNVNKAAEKFTYRQGRGPLAPPQDSSDDDYEDVEDGIRAMHKVKSGRIEKQRPPTQATKGGKKELKLKPELAQAALEAMEATSSTTPAANSLASKLQSELLGGRFRYINEQLYSTTSRKAEALFRKDSSAFEAYHAGYRQQVEKWPINPLNRIIKTIKKIPKTAIIGDFGCGEGKLAQSVPNKVYSMDLVAARSDIIACNITDTPLQARTLDVAVYCLSLMGTDLNEFFLEANRVLKLHGTVYIAEIQSRFQDVREFVRCLNACGFDLNKKDVAVNYFYFFQFKKMRHVPKNTKMKAFSLKPCLYRKR
# B13: alien (protein)
# chain: MSDNDDDFMCDDDEDYGLEYSEDSNSEPDVDLENQYYNSKALKEEEPKAALASFQKVLDLENGEKGEWGFKALKQMIKINFRLCNYDEMMVRYKQLLTYIKSAVTRNHSEKSINSILDYISTSKNMALLQNFYETTLDALRDAKNDRLWFKTNTKLGKLYFDRSDFTKLQKILKQLHQSCQTDDGEDDLKKGTQLLEIYALEIQMYTVQKNNKKLKALYEQSLHIKSAIPHPLIMGVIRECGGKMHLREGEFEKAHTDFFEAFKNYDESGSPRRTTCLKYLVLANMLMKSGINPFDSQEAKPYKNDPEILAMTNLVNSYQNNDINEFETILRQHRSNIMADQFIREHIEDLLRNIRTQVLIKLIRPYKNIAIPFIANALNIEPAEVESLLVSCILDDTIKGRIDQVNQVLQLDKINSSASRYNALEKWSNQIQSLQFAVVQKMA
# B14: CG32486 (protein)
# chain: MSVESSSSAVQQPPSSSNLPLLGDNQAVATTSSASSASSSSTSSSSSSVGGGNVVGVPLDTQGSGEPPAKKQLLDGGGGGATSSSGSSLLSSAAAASGMHEKLAHRISNALCCAVCLDLPKTAMYQCQMGHLMCAACFTHLLADGRLRDQIATCPNCRVEISKSTASRNLAVEKAASELPSECQFCNKEFPYKSLERHEQHECQERPTKCKYHRIGCQWRGPYHETNEHERNCLHPQKSGYEVMAALEAHDDRIKEEKKMFNTLIDLLSYEKIIFNDLQMKPYRTDEYVHKLFYETARFSAFNQQWVVKARINNSQRDPHQSNERTITYQLILKTKTSTPMSIHFFALKGPFSDMKVSTQIYKHEFTETSTESEYYVLPLPDGVGGSGSSECNRMLANKGINFRLLMFLLNK
# B15: Adi1 (protein)
# chain: MVQVWYMDTEETDQRLEHHRNPPAYLELDDLYQKTGVEYFKINADEYQSDNTLTELRAKRGYTYDDEITCSEKCLPDYANKLKAFFTEHLHTDEEIRLILEGSGYFDVRDNEDNWLRIKVVKGDLIIIPAGIYHRFTLDTNNFIRTRRYFVGEPVWAPHNRPADEMDCRKSYIKHQSENFVQFNKV
# Key:
# Assay in all cases: MAPPIT interaction score (arbitrary units); higher = stronger binary interaction signal, active = hit call of the paper
# Rpt2 = settings: MAPPIT configuration: N-N; pair source set: screen_1
# RpS5a = settings: MAPPIT configuration: N-N; pair source set: Curagen_high_conf
# Sid = settings: MAPPIT configuration: N-N; pair source set: Curagen_high_conf
# Xbp1 = settings: MAPPIT configuration: N-N; pair source set: Curagen_low_conf
# RpS29 = settings: pair source set: RRS
# Sce = settings: MAPPIT configuration: N-C; pair source set: Lit-BM-16
# Rtnl1 = settings: MAPPIT configuration: N-N; pair source set: screen_2
# SelR = settings: MAPPIT configuration: N-N; pair source set: Curagen_high_conf
# Shmt = settings: MAPPIT configuration: N-N; pair source set: Curagen_high_conf
# Sarm = settings: MAPPIT configuration: N-N; pair source set: Curagen_low_conf
# [1] = substrate: SNCF; settings: MAPPIT configuration: N-N; pair source set: DPIM
# RpS3 = settings: MAPPIT configuration: N-N; pair source set: Curagen_low_conf
# msl-3 = settings: MAPPIT configuration: N-N; pair source set: DPIM
# Sas10 = settings: MAPPIT configuration: N-N; pair source set: Finley_Y2H
# grau = settings: MAPPIT configuration: N-N; pair source set: Lit-BM-16
# Rpn6 = settings: pair source set: Lit-BM-16
# ScpX = settings: MAPPIT configuration: N-N; pair source set: Curagen_high_conf
# Sfp84E = settings: pair source set: RRS
# alc = settings: MAPPIT configuration: N-N; pair source set: Lit-BS-16
# robl62A = settings: MAPPIT configuration: N-N; pair source set: RRS
# 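Also: HEK293T cells with Epo stimulation, STAT-responsive firefly luciferase reporter, fold induction versus unstimulated cells divided by the larger fold induction of two negative controls lacking either bait or prey.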
binder,measurement,setting,value
B1,MAPPIT interaction score,Rpt2,5.01 (active)
B2,MAPPIT interaction score,RpS5a,0.177
B3,MAPPIT interaction score,Sid,-0.865
same,MAPPIT interaction score,Xbp1,-0.182
B4,MAPPIT interaction score,RpS29; MAPPIT configuration: N-C,0.627
same,MAPPIT interaction score,RpS29; MAPPIT configuration: N-N,-0.265
B5,MAPPIT interaction score,Sce,2.19
B6,MAPPIT interaction score,Rtnl1,-0.205
B7,MAPPIT interaction score,SelR,0.998
B8,MAPPIT interaction score,Shmt,0.452
B9,MAPPIT interaction score,Sarm,0.785
B10,MAPPIT interaction score,[1],0.49
B11,MAPPIT interaction score,RpS3,0.284
same,MAPPIT interaction score,msl-3,1.55
B12,MAPPIT interaction score,Sas10,0.356
same,MAPPIT interaction score,grau,0.26
B13,MAPPIT interaction score,Rpn6; MAPPIT configuration: N-C,4.99 (active)
same,MAPPIT interaction score,Rpn6; MAPPIT configuration: N-N,0.207
B14,MAPPIT interaction score,ScpX,4.53 (active)
B15,MAPPIT interaction score,Sfp84E; MAPPIT configuration: N-C,0.249
same,MAPPIT interaction score,Sfp84E; MAPPIT configuration: N-N,0.123
same,MAPPIT interaction score,alc,0.0614
same,MAPPIT interaction score,robl62A,2.17
